Laboratory results reported in PubChem BioAssay (Tox21).
“And” between values parts separate entries of the source, which are not always exact repeats. Identical values can stand only once. Results filed as inconclusive are left out. Some compounds were tested as several samples or in several runs, with calls that do not always agree. The source made the active and inactive calls. Unless noted, the call rests on the fitted dose curve.

How the values were obtained:
[1] = Nuclear factor erythroid 2-related factor 2/antioxidant responsive element (Nrf2/ARE) small molecule agonists: qHTS cell viability counter screen in human keratinocytes (AID 1919968; active means well fitted cell-killing curve with a large enough effect in the repeat runs; further: nearly all actives have a fitted effect of over 55% in size; further: potency means the concentration at half of the fitted maximal effect)
Procedure, shortened: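 Viability counter-screen: KeratinoSens reporter cells, DMSO-delivered compounds, 23 h at 37 C, CellTiter-Fluor fluorescence.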

[2] = Nuclear factor erythroid 2-related factor 2/antioxidant responsive element (Nrf2/ARE) small molecule agonists: luciferase reporter gene qHTS assay in human keratinocytes (AID 1919969); further: nearly all actives have a fitted effect of over 35% in size; further: potency means the concentration at half of the fitted maximal effect
[3] = target: Gonadotropin-releasing hormone receptor (Homo sapiens) (UniProt P30968); experiment: Human gonadotropin-releasing hormone receptor (GnRHR) small molecule agonists, calcium flux assay in GnRHR-HEK293 cells (AID 1920063); further: nearly all actives have a fitted effect of over 35% in size
Procedure, shortened: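 Tox21-format agonist screen using human GnRHR-expressing HEK293 cells and a fluorescent calcium dye; kinetic 3-min fluorescence reading after compound addition, 15-point concentration series run in triplicate.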

[4] = p53 small molecule agonists, cell-based qHTS assay with human liver microsomes (AID 1963577);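 further: p53 response element beta-lactamase reporter cells with liver microsomes plus NADPH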
Procedure, shortened: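 16 h, 37 C exposure of p53RE-bla cells to compounds with human liver microsomes and NADPH (0.5 mg/mL final each); detection via LiveBLAzer mixture, 2 h dark at room temperature.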

[5] = p53 small molecule agonists, cell-based qHTS assay with rat liver microsomes: qHTS cell viability counter screen (AID 1963580); further: nearly all actives have a fitted effect of over 45% in size
Procedure, shortened: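 In HCT-116 cells carrying a p53 response element-bla reporter, compounds were metabolically activated in situ by rat liver microsomes with NADPH over 16 h. Cell ATP content then served as the cytotoxicity measure.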

[6] = p53 small molecule agonists, cell-based qHTS assay: qHTS cell viability counter screen (AID 1963581); further: nearly all actives have a fitted effect of over 45% in size
Procedure, shortened: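 Compounds are pinned onto HCT-116 p53RE-bla cells and left 16 h at 37 C. Following the reporter FRET read, ATP is quantified by CellTiter-Glo luminescence after 30 min at room temperature.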

[7] = p53 small molecule agonists, cell-based qHTS assay (AID 1963582; active means well fitted activation curve with a large enough effect in the signal ratio in the repeat runs, not every such curve was filed as active; the % refers to the signal ratio)
Procedure, shortened: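 Agonist activity was scored from beta-lactamase FRET fluorescence in p53RE-bla cells treated 16 h at 37 C with compounds in DMSO, substrate incubation being 2 h at room temperature.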

[8] = target: 5-hydroxytryptamine receptor 2A (Homo sapiens) (UniProt P28223); experiment: 5-hydroxytryptamine receptor 2A (HTR2A) small molecule antagonists, cell-based qHTS assay (AID 1963586); further: nearly all actives have a fitted effect of over 45% in size; further: potency means the concentration at half of the fitted maximal effect
Procedure, shortened: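 Antagonist-mode intracellular calcium assay: DOI (4 nM) added after 5 min compound pre-incubation at room temperature to dye-loaded HTR2A-CHO cells. Fluorescence followed for 3 min, sampled every second.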

[9] = target: 5-hydroxytryptamine receptor 2A (Homo sapiens) (UniProt P28223); experiment: 5-hydroxytryptamine receptor 2A (HTR2A) small molecule agonists, cell-based qHTS assay (AID 1963587); further: nearly all actives have a fitted effect of over 30% in size
Procedure, shortened: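 HTR2A-CHO cells, plated 18 h at 37 C/5% CO2, dye-loaded 1 h at 37 C; compounds in DMSO added by pin tool (agonist mode). Intracellular calcium flux read as kinetic fluorescence on FDSS over 2 min at 1 s intervals.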

[10] = target: Muscarinic acetylcholine receptor M1 (Homo sapiens) (UniProt P11229); experiment: Cholinergic receptor muscarinic 1 (CHRM1) small molecule antagonists, cell-based qHTS assay (AID 1963588); further: nearly all actives have a fitted effect of over 40% in size; further: potency means the concentration at half of the fitted maximal effect
Procedure, shortened: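 CHRM1-CHO calcium-flux assay, antagonist mode. Cells were seeded 18 h, dye-loaded 1 h at 37 C and given compound for 5 min at RT, then acetylcholine was added at 50nM. FDSS fluorescence was read 3 min; 15 concentrations, three runs.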

[11] = target: Muscarinic acetylcholine receptor M1 (Homo sapiens) (UniProt P11229); experiment: Cholinergic receptor muscarinic 1 (CHRM1) small molecule agonists, cell-based qHTS assay (AID 1963589); further: nearly all actives have a fitted effect of over 35% in size
Procedure, shortened: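 Stable CHRM1-CHO cells (human receptor) were incubated 18 h, dye-loaded for 1 h at 37 C and exposed to test compounds for agonist activity, with calcium-dependent fluorescence followed kinetically.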

[12] = cAMP Responsive Elements (CRE) small molecule antagonists, cell-based qHTS assay (AID 1963591; active means well fitted inhibition curve with a large enough effect in the signal ratio in the repeat runs, not every such curve was filed as active; the % refers to the signal ratio)
Procedure, shortened: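 qHTS in CRE-bla HEK 293T cells: compound in DMSO, then 0.25 uM NKH477 (final), 3 h at 37 °C/5% CO2; beta-lactamase FRET read-out after 2 h substrate incubation.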

[13] = target: Beta-2 adrenergic receptor (Homo sapiens) (UniProt P07550); experiment: Adrenergic beta2 receptor (ADRB2) small molecule antagonists, cell-based qHTS assay (AID 1963592); further: series mostly up to about 92 µM; nearly all actives have a fitted effect of over 50% in size
Procedure, shortened: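 Cells (CHO, stable ADRB2 overexpression) incubated 18-20hr at 37C; compounds added from DMSO; agonist mix (1nM isoproterenol, 100uM IBMX, 25uM Ro-20-1724) added; 0.5hr RT; d2-cAMP and anti-cAMP-cryptate added; 1hr RT; 665/615 nm read.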

[14] = target: D(2) dopamine receptor (Homo sapiens) (UniProt P14416); experiment: Dopamine D2 receptor (DRD2) small molecule agonists, cell-based qHTS assay (AID 1963594); further: nearly all actives have a fitted effect of over 35% in size
Procedure, shortened: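 HEK293 cells stably expressing DRD2 were cultured 24 h at 37 C, then given Ro20-1724 (0.1 mM final) and compounds for 10 min at room temperature. NKH477 (200nM) was then added for 30 min. cAMP was read by HTRF.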

[15] = target: D(2) dopamine receptor (Homo sapiens) (UniProt P14416); experiment: Dopamine D2 receptor (DRD2) small molecule antagonists, cell-based qHTS assay (AID 1963595; active means well fitted inhibition curve with a large enough effect in the signal ratio in the repeat runs, with a control signal flat; the % refers to the signal ratio; further: potency means the concentration at half of the fitted maximal effect)
Procedure, shortened: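 HEK293 cells stably expressing DRD2 were preincubated with 0.1 mM Ro20-1724, then with compound for 10 min at room temperature. Cells were stimulated with 200 nM NKH477 plus 12 nM quinpirole for 30 min, and cAMP was read by HTRF.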

[16] = p53 small molecule agonists, cell-based qHTS assay with rat liver microsomes (AID 1963578)
Procedure, shortened: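 With rat liver microsomes and NADPH present (0.5 mg/mL final each), p53RE-bla cells are treated with compound for 16 h at 37 C. LiveBLAzer detection mixture is then applied for 2 h at room temperature in the dark.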

[17] = p53 small molecule agonists, cell-based qHTS assay with human liver microsomes: qHTS cell viability counter screen (AID 1963579); further: nearly all actives have a fitted effect of over 45% in size
Procedure, shortened: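 In this multiplexed counter screen, the reporter plates were subsequently treated with CellTiter-Glo so that cell viability, reflected by luminescence, could be recorded for p53RE-bla cells dosed 16 h with compounds under microsomal activation (HLM and NADPH).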

[18] = cAMP Responsive Elements (CRE) small molecule agonists, cell-based qHTS assay (AID 1963590)
Procedure, shortened: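 FRET-based beta-lactamase readout (LiveBLAzer B/G, 2 h RT) quantified CRE activation in HEK 293T CRE-bla cells after 3 h treatment with DMSO-dissolved compounds.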

[19] = target: Beta-2 adrenergic receptor (Homo sapiens) (UniProt P07550); experiment: Adrenergic beta2 receptor (ADRB2) small molecule agonists, cell-based qHTS assay (AID 1963593);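 further: CHO cells stably overexpressing human ADRB2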
Procedure, shortened: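 CHO cells stably over-expressing ADRB2 were plated overnight at 37C, then dosed with compounds plus a stimulation mix containing 100uM IBMX and 25uM Ro-20-1724 for 0.5hr at room temperature. cAMP was measured by HTRF competition, 1hr.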

[20] = G protein-coupled receptor (GPCR) small molecule agonists, calcium flux assay: HEK293 wild type cell line counter screen (AID 1920065)
Procedure, shortened: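 In this agonist-mode screen, ATP is the positive control and DMSO the vehicle. Cells grow 18 h before a 1 h dye incubation at 37 C; signal is taken at Ex/Em 480/540 over 3 min.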

Measured: Potency

Chain of Muscarinic acetylcholine receptor M1 (Homo sapiens) (P11229 whole entry, looked up): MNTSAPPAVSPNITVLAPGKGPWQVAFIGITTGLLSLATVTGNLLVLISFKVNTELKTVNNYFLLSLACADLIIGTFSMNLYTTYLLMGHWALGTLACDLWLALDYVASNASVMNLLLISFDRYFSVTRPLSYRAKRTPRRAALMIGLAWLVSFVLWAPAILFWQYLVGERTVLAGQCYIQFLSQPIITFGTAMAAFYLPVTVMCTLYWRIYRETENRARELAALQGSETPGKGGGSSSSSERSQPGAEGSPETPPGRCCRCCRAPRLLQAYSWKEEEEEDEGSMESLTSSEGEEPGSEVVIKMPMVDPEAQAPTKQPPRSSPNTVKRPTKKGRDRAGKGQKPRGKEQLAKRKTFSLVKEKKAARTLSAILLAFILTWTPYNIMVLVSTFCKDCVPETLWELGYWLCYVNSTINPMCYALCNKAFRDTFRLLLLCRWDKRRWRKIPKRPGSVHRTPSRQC
Chain of D(2) dopamine receptor (Homo sapiens) (P14416 whole entry, looked up): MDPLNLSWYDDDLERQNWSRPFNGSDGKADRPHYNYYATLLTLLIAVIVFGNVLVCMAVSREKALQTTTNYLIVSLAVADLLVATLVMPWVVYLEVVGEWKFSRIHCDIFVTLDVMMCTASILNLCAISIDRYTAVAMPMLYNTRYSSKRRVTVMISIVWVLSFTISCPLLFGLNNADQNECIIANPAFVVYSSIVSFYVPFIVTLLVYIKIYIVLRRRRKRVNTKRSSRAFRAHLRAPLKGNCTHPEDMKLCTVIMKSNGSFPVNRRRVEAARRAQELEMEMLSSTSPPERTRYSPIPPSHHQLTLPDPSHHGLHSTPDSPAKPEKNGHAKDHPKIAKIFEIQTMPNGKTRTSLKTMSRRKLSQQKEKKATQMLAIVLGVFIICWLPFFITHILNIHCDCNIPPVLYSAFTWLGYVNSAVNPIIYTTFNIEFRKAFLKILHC
Chain of Gonadotropin-releasing hormone receptor (Homo sapiens) (P30968 whole entry, looked up): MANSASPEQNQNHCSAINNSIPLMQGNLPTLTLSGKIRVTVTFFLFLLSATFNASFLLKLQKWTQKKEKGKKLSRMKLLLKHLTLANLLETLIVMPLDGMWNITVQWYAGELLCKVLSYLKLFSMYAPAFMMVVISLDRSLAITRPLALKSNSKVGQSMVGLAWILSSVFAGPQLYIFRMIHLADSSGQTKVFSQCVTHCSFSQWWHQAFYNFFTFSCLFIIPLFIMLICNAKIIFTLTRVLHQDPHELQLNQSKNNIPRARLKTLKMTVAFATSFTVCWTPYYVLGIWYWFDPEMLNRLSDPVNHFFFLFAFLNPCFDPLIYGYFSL
Chain of 5-hydroxytryptamine receptor 2A (Homo sapiens) (P28223 whole entry, looked up): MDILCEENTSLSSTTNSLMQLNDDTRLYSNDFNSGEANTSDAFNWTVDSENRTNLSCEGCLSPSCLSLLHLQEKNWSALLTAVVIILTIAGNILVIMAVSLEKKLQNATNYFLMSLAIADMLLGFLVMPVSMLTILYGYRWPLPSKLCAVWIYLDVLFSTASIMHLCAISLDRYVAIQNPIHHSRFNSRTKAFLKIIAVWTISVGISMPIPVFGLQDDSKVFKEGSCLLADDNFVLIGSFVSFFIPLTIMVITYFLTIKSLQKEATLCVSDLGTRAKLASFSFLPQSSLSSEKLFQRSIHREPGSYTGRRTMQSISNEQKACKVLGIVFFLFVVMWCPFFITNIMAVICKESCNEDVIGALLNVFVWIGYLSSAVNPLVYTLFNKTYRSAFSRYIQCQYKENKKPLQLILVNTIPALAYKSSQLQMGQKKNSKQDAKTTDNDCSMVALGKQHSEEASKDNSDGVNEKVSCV
Chain of Beta-2 adrenergic receptor (Homo sapiens) (P07550 whole entry, looked up): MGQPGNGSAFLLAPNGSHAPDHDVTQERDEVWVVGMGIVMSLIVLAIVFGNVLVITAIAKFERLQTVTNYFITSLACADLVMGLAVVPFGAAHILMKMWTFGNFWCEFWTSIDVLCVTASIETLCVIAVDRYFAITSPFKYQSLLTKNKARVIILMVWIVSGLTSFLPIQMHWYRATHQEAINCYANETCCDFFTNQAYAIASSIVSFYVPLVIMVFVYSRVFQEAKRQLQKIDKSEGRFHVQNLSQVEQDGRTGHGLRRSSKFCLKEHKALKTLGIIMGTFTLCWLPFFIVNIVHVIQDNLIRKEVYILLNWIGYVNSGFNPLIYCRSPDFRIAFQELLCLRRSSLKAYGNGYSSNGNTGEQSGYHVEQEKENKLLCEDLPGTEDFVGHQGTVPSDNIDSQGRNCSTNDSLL

NCCOCCN
not listed: [16] | [17] | [18] | [19] | [20]
inactive: all other assays above

CCCCN(CCCC)CCCCCCN(CCCC)CCCC
not listed: [6] | [9] | [20]
inactive: all other assays above

NS(=O)(=O)c1ccccc1OC(F)(F)F
not listed: [19] | [20]
inactive: all other assays above

COc1cc(N)c(Cl)cc1C(=O)NC1CCN(Cc2ccccc2)CC1
active: [8] 1.83 µM | [15] 29.8 nM
not listed: [17] | [19] | [20]
inactive: all other assays above

C=CC(=O)OCCN(CC)CC
not listed: [9] | [19] | [20]
inactive: all other assays above

CC12CCC(C(=O)C1=O)C2(C)C (configuration not stated)
not listed: [5] | [16] | [20]
inactive: all other assays above

C1CCCNCCC1
not listed: [19] | [20]
inactive: all other assays above

O=C(O)[C@@H]1[C@H]2C[C@H]3c4[nH]c5ccccc5c4CCN3C[C@@H]2CC[C@@H]1O
not listed: [5] | [10] | [15] | [20]
inactive: all other assays above

O=C1Cc2cc(Cl)ccc2N1
not listed: [10] | [11] | [20]
inactive: all other assays above

O=C(O)c1cc(N=Nc2ccc(S(=O)(=O)Nc3ccccn3)cc2)ccc1O
not listed: [8] | [9] | [10] | [11] | [15] | [20]
inactive: all other assays above

CCc1ccccc1O
60.8 µM (active) and inactive: [2]
not listed: [4] | [7] | [16] | [20]
inactive: all other assays above

CCN1C(=O)c2ccccc2C1Nc1ccc(OCCN2CCCCC2)cc1 (configuration not stated)
active: [10] 3.65 µM
not listed: [5] | [13] | [16] | [19] | [20]
inactive: all other assays above

CN1CCCC1=O
not listed: [18] | [20]
inactive: all other assays above

Cc1cccc(C)c1NC(=O)CN1CCCCCC1
not listed: [8] | [20]
inactive: all other assays above

CCCN1CCCC[C@H]1C(=O)Nc1c(C)cccc1C
not listed: [10] | [19] | [20]
inactive: all other assays above

CC(C)N=C(N)/N=C(\N)Nc1ccc(Cl)cc1
active: [10] 0.729 µM
not listed: [9] | [15] | [17] | [20]
inactive: all other assays above

CC(=O)c1cc2ccccc2s1
not listed: [11] | [14] | [20]
inactive: all other assays above

O=C(NCN1CCOCC1)c1cnccn1
not listed: [10] | [14] | [20]
inactive: all other assays above

Cc1cc(C)c(S(=O)(=O)O)cc1N=Nc1cc(S(=O)(=O)O)c2ccccc2c1O
active: [1] 30.6 µM
not listed: [8] | [9] | [14] | [15] | [18] | [19] | [20]
inactive: all other assays above

O=[N+]([O-])c1cncn1CCN1CCOCC1
not listed: [6] | [14] | [20]
inactive: all other assays above

CCSC(=O)N(CC(C)C)CC(C)C
not listed: [7] | [16] | [19] | [20]
inactive: all other assays above

CN(C)CCCNCCCN(C)C
not listed: [11] | [16] | [20]
inactive: all other assays above

Nc1c(S(=O)(=O)O)cc(Br)c2c1C(=O)c1ccccc1C2=O
inactive and 30.6 µM (active): [1]
not listed: [4] | [7] | [16] | [19] | [20]
inactive: all other assays above

CC(C)(c1ccc(O)cc1)c1ccc(O)cc1
inactive and 62.2 µM (active): [2]
not listed: [7] | [8] | [9] | [10] | [11] | [19] | [20]
inactive: all other assays above

CC(C)OC=O
not listed: [10] | [20]
inactive: all other assays above

C1=CCC2CC=CC2C1 (configuration not stated)
active: [10] 3.34 µM
not listed: [4] | [20]
inactive: all other assays above

CC(=O)Nc1ccc(C)cc1
not listed: [6] | [19] | [20]
inactive: all other assays above

COc1ccc2cc3[n+](cc2c1OC)CCc1cc2c(cc1-3)OCO2
inactive: [2] | [3] | [20] | [4] | [16] | [17] | [5] | [6]
active: [1] 4.22 µM

Cc1cc(C)c(C(=O)O)c(C)c1
not listed: [19]
inactive: all other assays above

CC1C(C)(C)C2=C(C(=O)CCC2)C1(C)C (configuration not stated)
inactive: all assays above

CC(CO)c1ccccc1 (configuration not stated)
inactive: all assays above
